For six compounds, growth results are on record in PubChem BioAssay (NCI).

Assay in all cases: NCI-60 one-dose screen, 48 h (100 = growth as untreated, 0 = no growth, -100 = all killed)
The test system of one test is NCI-H226 lung. The conditions noted are these: 10 µM.
The subject of the next test is NCI-H322M lung. The conditions noted are these: 10 µM.
In a further test the test system is HOP-62 NSCLC. The conditions noted are these: 10 µM.
Another test concerns NCI-H460 lung. The conditions noted are these: 10 µM.
The next test deals with A549/ATCC NSCLC. To be noted: 10 µM.
The test system of a further test is 786-0 renal. The conditions noted are these: 10 µM.
A further test concerns COLO 205 colon. To be noted: 10 µM.
In another test the test system is DU-145 prostate. To be noted: 10 µM.
For the next test, the system named is SF-268 CNS. The conditions noted are these: 10 µM.
A further test deals with SF-295 CNS. To be noted: 10 µM.
The next test has as its system SF-539 CNS. To be noted: 10 µM.
The subject of the next test is HCT-15 colon. To be noted: 10 µM.
For a further test, the system named is HT29 colon. To be noted: 10 µM.
For a further test, the system named is SNB-75 CNS. To be noted: 10 µM.
For the next test, the system named is SNB-19 CNS. The conditions noted are these: 10 µM.
In a further test the test system is PC-3 prostate. The conditions noted are these: 10 µM.
Another test concerns EKVX NSCLC. The conditions noted are these: 10 µM.
In another test the test system is UO-31 renal. To be noted: 10 µM.
A further test relates to ACHN renal. The conditions noted are these: 10 µM.
The next test relates to HL-60(TB) leukemia. The conditions noted are these: 10 µM unless noted.

Each structure is given as a SMILES string. Where “and” joins values, the source holds several entries; their conditions need not be identical. Equal values may be shown once. The panel holds about 83,000 compounds, 20% with a hit somewhere; the sample as a whole holds those more often.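 Cells were grown in 96-well plates and exposed to the test compound at a single concentration for 48 hours; results are reported as percent growth, with values below 10 considered active.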 Calls of active or inactive are those of the source.

Take `CC1=C[C@H]2O[C@@H]3C[C@H]4OC(=O)/C=C\C=C\[C@H]([C@@H](C)O)OCC/C(C)=C/C(=O)OC[C@@]2(CC1)[C@]4(C)[C@]31CO1`: the growth was -50.5% (active) in the test on NCI-H226 lung; -19% (active) with NCI-H322M lung; -42.9% (active) in the test on HOP-62 NSCLC; -7.38% (active) in the test with NCI-H460 lung; -25.6% (active) with A549/ATCC NSCLC; -43.6% (active) in the test with 786-0 renal. Further, the growth was -62.3% (active) with COLO 205 colon; -17.5% (active) in the test with DU-145 prostate; -1.73% (active) in the test with SF-268 CNS; -37.5% (active) in the test on SF-295 CNS; -39.2% (active) in the test on SF-539 CNS; -18.6% (active) in the test with HCT-15 colon. Also, the growth was -27.7% (active) with HT29 colon; -50.1% (active) with SNB-75 CNS; -6.9% (active) in the test on SNB-19 CNS; -23.9% (active) with PC-3 prostate; -25.1% (active) with EKVX NSCLC; -29.4% (active) in the test on UO-31 renal. Also, the growth was -16.1% (active) in the test with ACHN renal and -44.9% (active) in the test on HL-60(TB) leukemia.
`CC1=C[C@H]2O[C@@H]3C[C@H]4OC(=O)/C=C\C=C\[C@H]([C@@H](C)O)OCC[C@@H](C)[C@H](O)C(=O)OC[C@@]2(CC1)[C@]4(C)[C@]31CO1`: the growth in the test with NCI-H226 lung is -50.5% (active); in the test on NCI-H322M lung, -19.5% (active); with HOP-62 NSCLC, -34.5% (active); in the test on NCI-H460 lung, -5.9% (active); in the test on A549/ATCC NSCLC, -21.1% (active); with 786-0 renal, -43.3% (active). Further, the growth in the test on COLO 205 colon is -57.8% (active); in the test on DU-145 prostate, -18.4% (active); in the test with SF-268 CNS, -0.597% (active); with SF-295 CNS, -38.8% (active); with SF-539 CNS, -36.5% (active); in the test with HCT-15 colon it was -7.55% (active). The growth in the test on HT29 colon is -27.8% (active); with SNB-75 CNS, -48.3% (active); in the test with SNB-19 CNS it was -14.3% (active); with PC-3 prostate, -22.9% (active); with EKVX NSCLC it was -28.5% (active); in the test with UO-31 renal, -33.6% (active). For the same compound, the growth in the test with ACHN renal is -13.6% (active); with HL-60(TB) leukemia, -50.3% (active).
With `C/C=C/CC(C)C(O)[C@H](NC(=O)[C@@H]1CCCN1C(=O)C(C)(C)NC(=O)CCCCCCC)C(=O)N[C@@](C)(CC)C(=O)N[C@@H](CCC(N)=O)C(=O)N[C@H](CCC(N)=O)C(=O)NC(C)(C)C(=O)NC(C)(C)C(=O)N[C@@H](CCC(N)=O)C(=O)N[C@H](CC(C)C)C(=O)N[C@H](CO)CC(C)C` (stereo not given in full), the growth is 105% (inactive) and 6.63% (active) in the test with NCI-H226 lung; 108% (inactive) and 70% (inactive) in the test with NCI-H322M lung; 95.9% (inactive) and 14.5% (inactive) with HOP-62 NSCLC; 105% (inactive) and 13.1% (inactive) with NCI-H460 lung; 109% (inactive) and 30% (inactive) with A549/ATCC NSCLC; 103% (inactive) and 39.8% (inactive) with 786-0 renal. In addition, the growth in the test with COLO 205 colon is 118% (inactive) and -46.4% (active); with DU-145 prostate, 110% (inactive) and -35.4% (active); in the test on SF-268 CNS it was 107% (inactive) and -8.99% (active); with SF-295 CNS it was 98.8% (inactive) and -22.2% (active); in the test on SF-539 CNS it was 100% (inactive) and -45.7% (active); in the test with HCT-15 colon, 100% (inactive) and 22.1% (inactive). In addition, the growth in the test on HT29 colon was 113% (inactive) and 37.8% (inactive); in the test with SNB-75 CNS, 109% (inactive) and -30.3% (active); with SNB-19 CNS, 101% (inactive) and 14% (inactive); in the test on PC-3 prostate it was 103% (inactive) and 17.3% (inactive); in the test with EKVX NSCLC it was 100% (inactive) and 5.16% (active); with UO-31 renal it was 96.7% (inactive) and 16.1% (inactive). In addition, the growth in the test with ACHN renal was 103% (inactive) and 32% (inactive); in the test with HL-60(TB) leukemia, 94.8% (inactive) and -6.76% (active).
Regarding `CC(C)=CCc1c2c(c(O)c3c1O[C@]14C(=C[C@@H]5C[C@H]1C(C)(C)O[C@@]4(C/C=C(/C)C(=O)O)C5=O)C3=O)C=CC(C)(C)O2`, the growth in the test on NCI-H226 lung is -2.64% (active); in the test with NCI-H322M lung, -84.9% (active); with HOP-62 NSCLC, -71.1% (active); in the test with NCI-H460 lung, -67.4% (active); with A549/ATCC NSCLC, -43.9% (active); in the test with 786-0 renal it was -82.7% (active). The growth is -79.8% (active) in the test with COLO 205 colon; -100% (active) in the test on DU-145 prostate; -75.1% (active) with SF-268 CNS; -64.5% (active) in the test on SF-295 CNS; -38.9% (active) in the test on SF-539 CNS; -72.5% (active) in the test with HCT-15 colon. Further, the growth is -86.7% (active) in the test with HT29 colon; -62.3% (active) in the test with SNB-75 CNS; -50.9% (active) with SNB-19 CNS; -37.8% (active) in the test on PC-3 prostate; -62.3% (active) with EKVX NSCLC; -76% (active) in the test on UO-31 renal. In addition, the growth in the test on ACHN renal is -82.6% (active); in the test on HL-60(TB) leukemia, -33.7% (active).
As to `CC1=C2C(=C[C@@](C)(COS(C)(=O)=O)[C@@H]2O)C(=O)[C@](C)(O)C12CC2`, the growth was -15.3% (active) in the test with NCI-H226 lung; 4.33% (active) in the test with NCI-H322M lung; 0.685% (active) with HOP-62 NSCLC; 7.36% (active) with NCI-H460 lung; 11.3% (inactive) in the test on A549/ATCC NSCLC; 4.19% (active) in the test with 786-0 renal. Further, the growth was -33.7% (active) in the test on COLO 205 colon; 9.22% (active) in the test on DU-145 prostate; 5.21% (active) in the test with SF-268 CNS; -2.13% (active) in the test with SF-295 CNS; -26.2% (active) in the test with SF-539 CNS; 3.8% (active) with HCT-15 colon. Further, the growth with HT29 colon is 3.64% (active); in the test with SNB-75 CNS, -74.6% (active); in the test with SNB-19 CNS, 4.72% (active); in the test on PC-3 prostate, 6.69% (active); in the test on EKVX NSCLC it was 4.37% (active); in the test with UO-31 renal it was -8.95% (active). Also, the growth in the test with ACHN renal was -0.611% (active); in the test on HL-60(TB) leukemia, -9.62% (active).
For `N#Cc1c(-n2c(Br)c(Br)c3cc(Br)ccc32)[nH]c2c(Br)cc(Br)cc12`, the growth in the test on NCI-H226 lung was -20.5% (active); in the test with NCI-H322M lung, 0.977% (active); in the test with HOP-62 NSCLC, -50.9% (active); with NCI-H460 lung it was -2.03% (active); in the test with A549/ATCC NSCLC, 10.3% (inactive); with 786-0 renal it was -19.1% (active). In addition, the growth in the test with COLO 205 colon is -89.6% (active); in the test on DU-145 prostate, 17% (inactive); with SF-268 CNS, 9.61% (active); in the test on SF-295 CNS it was -67% (active); in the test on SF-539 CNS, 6.25% (active); with HCT-15 colon it was -27% (active). In addition, the growth is -15.1% (active) in the test with HT29 colon; -9.71% (active) with SNB-75 CNS; 15% (inactive) with SNB-19 CNS; -8.16% (active) in the test on PC-3 prostate; 3.62% (active) in the test with EKVX NSCLC; 1.66% (active) with UO-31 renal. Besides, the growth in the test on ACHN renal is 1.41% (active); with HL-60(TB) leukemia, 1.07% (active).
